According to the supplement of paper PMC10981050:
Values joined by “and” are separate entries in the source; they are usually repeats but may differ in a detail not shown here. Equal values may be shown once. Where a name gives a salt, the structure may show the parent alone.

What was measured:
Assay in all cases: cell viability relative to vehicle control; higher = less cytotoxic
Settings in all cases: 10 µM
K562 = system: K562
Method in brief: (§1)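 CRISPR-edited mutant clones and isogenic wild-type clones from four leukaemia lines were screened against Selleck bioactive, kinase and epigenetic probe libraries, with identity-inconsistent compounds excluded. Each compound was acoustically dispensed at a single 10 µM dose into 384-well plates holding 2000 cells in 50 µL medium per well. After 48 h the supernatant was removed and CellTiter-Glo luminescence was read. Viability was expressed as percent of the on-plate vehicle control and analysed in Genedata Screener.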

MARIMO = system: MARIMO
Method in brief: as §1

MOLM14 = system: MOLM14
Method in brief: as §1

OCI-AML2 = system: OCI-AML2
Method in brief: as §1

SMILES | cell viability (K562; SRSF2 genotype: SRSF2 P95H/wt) | cell viability (K562; SRSF2 genotype: SRSF2 wt/wt) [%] | cell viability (MARIMO; SRSF2 genotype: SRSF2 P95H/wt) [%] | cell viability (MARIMO; SRSF2 genotype: SRSF2 wt/wt) [%] | cell viability (MOLM14; SRSF2 genotype: SRSF2 P95H/wt) [%] | cell viability (MOLM14; SRSF2 genotype: SRSF2 wt/wt) [%] | cell viability (OCI-AML2; SRSF2 genotype: P95H/wt) [%] | cell viability (OCI-AML2; SRSF2 genotype: wt/wt) [%]
CCCN[C@H]1CCc2nc(N)sc2C1 [Pramipexole dihydrochloride monohydrate] | 102% and 83.9% | 83 | 78.1 | 85.2 | 66.5 | 74.9 | 88.2 | 78.2
Cc1cc(N2CCCCC2)nc2ccccc12 | 97% and 102% | 98.3 | 93.6 | 106 | 98.8 | 109 | 96.6 | 103
CC(C)C(=O)OCC(=O)[C@@]12O[C@H](C3CCCCC3)O[C@@H]1C[C@H]1[C@@H]3CCC4=CC(=O)C=C[C@]4(C)[C@H]3[C@@H](O)C[C@@]12C [Ciclesonide] | 57% and 55.7% | 62.1 | 63.6 | 68.9 | 41.4 | 41.6 | 25.5 | 59.6
CC(C)(CNC(=O)c1cccc(-c2noc(C(F)(F)F)n2)c1)c1coc(-c2ccccc2)n1 | 89.2% and 87.4% | 94.5 | 82.1 | 82.6 | 91 | 96 | 52.5 | 67.2
CCCCCCCCCCCCCCCCCC(=O)O [Stearic acid] | 107% and 111% | 107 | 107 | 109 | 105 | 108 | 96.4 | 103
Cc1cc(C#N)cc(C)c1Oc1nc(Nc2ccc(C#N)cc2)nc(N)c1Br [Etravirine (TMC125)] | 101% and 96.6% | 94.6 | 97 | 108 | 107 | 102 | 99.5 | 117
CO/N=C(\C(=O)N[C@@H]1C(=O)N2C(C(=O)O)=C(CSc3nc(C)c(CC(=O)O)s3)CS[C@H]12)c1csc(N)n1 [Cefodizime Sodium] | 96% and 90.5% | 103 | 100 | 112 | 97.1 | 104 | 99.6 | 107
CCOC(=O)CCNc1cc(N2CCc3ccccc3CC2)nc(-c2ccccn2)n1 | 26.1% and 28.9% | 27.6 | 25.8 | 27.4 | 30.4 | 24.4 | 28.8 | 25.8
C#Cc1cccc(Nc2ncnc3cc(OCCOC)c(OCCO)cc23)c1 [OSI-420 (Desmethyl Erlotinib)] | 43.5% and 54.3% | 44.4 | 53.9 | 49.5 | 32.1 | 29.9 | 30.6 | 37.5
COCCOC(=O)C1=C(C)NC(C)=C(C(=O)OC/C=C/c2ccccc2)C1c1cccc([N+](=O)[O-])c1 (stereo not drawn) [Cilnidipine] | 87.1% and 86.8% | 81.2 | 88.1 | 98.1 | 78.8 | 81.6 | 78.9 | 74.5
COc1ccc2[nH]c([S@@+]([O-])Cc3ncc(C)c(OC)c3C)nc2c1 [Esomeprazole sodium] | 98.5% and 100% | 94.4 | 98.8 | 99.8 | 97.4 | 90.9 | 96 | 91.8
CC(C)OC(=O)CCC/C=C\C[C@@H]1[C@@H](CC[C@@H](O)CCc2ccccc2)[C@H](O)C[C@@H]1O [Latanoprost] | 93% and 96.4% | 90.1 | 89.6 | 92.5 | 88 | 103 | 97.8 | 98.3
Cc1cc(O)c(C(=O)N[C@@H](C(=O)N[C@@H]2C(=O)N3C(C(=O)O)=C(CSc4nnnn4C)CS[C@H]23)c2ccc(O)cc2)cn1 [Cefpiramide sodium] | 111% and 107% | 104 | 109 | 115 | 107 | 110 | 99.7 | 99.8
FC(F)(F)Oc1ccc2nc(-c3ccc(OCCOCCOc4ccc(-c5nc6ccc(OC(F)(F)F)cc6[nH]5)nc4)cn3)[nH]c2c1 | 52.4% and 53% | 56.4 | 26.9 | 39.3 | 50.4 | 41.3 | 18.4 | 24.8
COc1nccc(-c2c(-c3ccc(F)cc3)ncn2C2CCC(O)CC2)n1 (stereo not drawn) | 96.5% and 98.5% | 89.3 | 98.3 | 110 | 107 | 107 | 107 | 107
O=C1C(=Cc2ccncc2)CCCC1=Cc1ccncc1 | 7.78% and 5.31% | 20.5 | 1.92 | 0.58 | 2.47 | 0.31 | 0.15 | 0.12
Cn1cc(-c2ccc(S(=O)(=O)n3ccc(/C=C/C(=O)Nc4ccccc4N)c3)cc2)cn1 | 15% and 29.1% | 32 | 6.4 | 5.67 | 7.6 | 2.05 | 8.31 | 8.21
COc1ccccc1Oc1c(NS(=O)(=O)c2ccc(C(C)(C)C)cc2)nc(-c2ncccn2)nc1OCCO [Bosentan Hydrate] | 99.5% and 99.8% | 98.6 | 97.3 | 104 | 97.1 | 105 | 112 | 95.2
Cc1c(C(=O)C=Cc2ccccc2)[n+](=O)c2ccccc2n1[O-] [Quinocetone] | 72.1% and 60% | 74.1 | 62.2 | 63.8 | 56.5 | 62.6 | 62.7 | 68.6
C=C(C(=O)O)C1CCC(C)C2CCC(C)=CC12 (stereo not drawn) [Artemisic acid] | 114% and 110% | 113 | 108 | 90.8 | 104 | 108 | 99.1 | 103
Cc1ccc2c(=O)c3cccc(CC(=O)O)c3oc2c1C [DMXAA (Vadimezan)] | 90% and 87.7% | 90.5 | 89.9 | 102 | 85.4 | 87.8 | 88.9 | 93.1
